Compound activity deposited in PubChem BioAssay by ICCB-Longwood Screening Facility, Harvard Medical School.
Shown is part of a subset that was picked to be rich in hits.
S aureus helic = inhibitors of S. aureus replicative helicase, primary screen, biochemical, fluorescence unwinding readout; replicative DNA helicase (DnaC/DnaB), Staphylococcus aureus; purified S. aureus helicase, fluorescence unwinding assay; inhibition, % (test concentration not listed); 120,000 tested, 0.05% active; in the data active means inhibition above about 25%, passing the limit was not always enough;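 further: 0% = mean of negative control wells and 100% = mean of positive control wells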
Sa growth 42C = S. aureus growth inhibition at 42 and 30 °C, primary screen, LtaS inhibitor project, RN4220, two temperatures; relative growth, % (concentration not given with the values); OD600, 20 h, 42 °C; stronger effect = lower value; AID 720641, 2013; 170,000 tested, 0.53% active;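 active means relative growth at most 50% at the other temperature and 20+ points below 30 °C, or under 10% at both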
* = called active by the depositor; x = no result shown; ! = not confirmed by another sample.

SMILES	S aureus helic	Sa growth 42C
CN(C)Cc1ccc(CNCc2ccccc2OC(F)F)cc1	-4	76
CC(O)c1nc2ccccc2n1C(=O)c1ccc(OCc2ccccc2)cc1 (stereo not given)	-10	114
Cc1no[n+]([O-])c1COc1cccc(/C=C2\SC(=S)NC2=O)c1	14	-0.8*
O=C1c2ccccc2C(=O)N1c1nccs1	-8	83
COC(=O)c1c(C)[nH]c(C(=O)CN(C)Cc2cccc(OC)c2)c1C	9	98
O=S(=O)(c1ccccc1)c1nc(-c2ccc(F)cc2)oc1NCc1ccccc1	x	121
O=C1c2ccccc2C(=O)c2c1oc1c3c(ccc21)OCN(C1CCS(=O)(=O)C1)C3 (stereo not given)	27	7.6*
O=S(=O)(Cc1ccccc1)c1nnnn1-c1ccccc1	5	-0.2*
Oc1ccccc1C=Nc1cccc(N=Cc2ccccc2O)c1	1	109
O=C(NCc1cccnc1)/C(=C\c1cccc(Oc2ccccc2)c1)S(=O)(=O)c1ccccc1	17	-1.3*
CC(=O)N(/C=C1\Sc2ccccc2C1=O)c1ccccc1	-21	72
CN(C)CCC(=O)c1ccc2c(c1)OCO2	3	87
CC1CN(c2ccccc2OC(=O)Nc2ccc(OC(F)(F)F)cc2)CC(C)O1 (stereo not given)	x	3.0*
CCCCC(=O)OC1=C(C(=O)c2ccccc2)N(CCC)S(=O)(=O)c2ccccc21	x	4.0*
Cc1ccc(S(=O)(=O)CCC(=O)c2ccc(O)cc2O)cc1	-8	-0.2*
Cc1cc(S(=O)(=O)N2CCCCC2)c(C)c(C)c1C	7	110
O=C1c2ccccc2-c2nc3nonc3nc21	-32	53
COc1ccc(-c2nnc(NC(=O)c3ccc(S(=O)(=O)N4CCCCC4)cc3)o2)cc1	1	20
CCCN(CCC)c1ncnc2ccc(Br)cc12	5	87
COc1cccc(Cn2nnc3c(=O)[nH]c(C4CCCN(C(=O)c5ccc(C)cc5)C4)nc32)c1 (stereo not given)	x	79
N#Cc1ccccc1NC(=O)COC(=O)c1ccco1	2	100
Oc1c(Cl)cc(Cl)c2cccnc12	x	65
O=C1NC(=O)/C(=C\c2cccc(C(F)(F)F)c2)S1	-31	7.3*
COc1ccc(C(=O)CSc2nnc(Cc3cccs3)n2C2CC2)cc1	5	83
COC(=O)CNC(c1ccccc1)c1cc(Br)ccc1NC(=O)CCN1CCOCC1 (stereo not given)	6	21*
SMILES	S aureus helic	Sa growth 42C
Cc1cc(Nc2cc(F)ccc2C)nc(-n2nc(C)cc2C)n1	x	3.1*
Clc1ccc(-c2cnc3nonc3n2)cc1	15	0.0*
Cc1oc2c(c1C(=O)N1CCC(C)CC1)C(=O)c1ccccc1C2=O	11	49
O=C(Cc1cn2ccsc2n1)N/N=C1\CCc2ccccc21	-3	104
CC(C)N1C(=O)C2ON(c3ccc(Cl)cc3)C(c3ccccc3)C2C1=O (stereo not given)	14	98
O=C(/C=C(\O)c1ccc(Br)cc1)C(=O)Nc1ccccc1	x	45
COc1cc2c(cc1OC)C(=O)C(CC1CCN(Cc3ccccc3)CC1)C2 (stereo not given)	x	46*!
O=C1c2sc3nc4n(c(=O)c3c2CCC1Sc1ccccc1)CCCCC4 (stereo not given)	-1	87
Cc1cc(=O)n2nc(N3CCC(C(=O)NC(C)C)CC3)sc2n1	30	75
O=C(Nc1ccccc1)Nc1nnc(C(F)(F)F)s1	x	1.1*
Cc1cc(CSC(=N)N)cs1	9	96
CN(C)S(=O)(=O)c1cccc(COC(=O)C2=NNC(=O)CC2)c1	4	x
COC(NC(=O)Nc1nc2ccccc2s1)(C(F)(F)F)C(F)(F)F	3	5.5*
NC(=O)c1cc(-c2csc(N3CCCC3)n2)ccc1O	11	109
O=C(Nc1ccccc1)Nc1cccc2ccccc12	8	99
N#CCCN/N=C/c1ccc(-c2ccc(SC(F)F)cc2)o1	-11	48*
Cn1nc(C(=O)N2CCCc3ccccc32)c2ccccc2c1=O	-1	94
CC1(C)CC(=O)c2ccc(OCC(=O)Nc3ccc(Br)cc3)cc2O1	x	128
COCCCN1C(=O)c2ccc(C(=O)OCC(=O)Nc3ccc(N(C)C)cc3)cc2C1=O	1	91
Cc1cc(Cl)cc(C)c1OCCn1ccnc1	0	19
CC(=O)Oc1ccccc1C(=O)Nc1ccc(OC(F)F)cc1	-19	4.2*
Cc1ccc(-n2c(NN)nc3sc4c(c3c2=O)CCCC4)cc1	-4	78
Cc1ccc(-c2ccc(O)cc2)cc1	-12	47*
CC[C@H]1OC(=O)[C@H](C)[C@@H](O[C@H]2C[C@@](C)(OC)[C@@H](O)[C@H](C)O2)[C@H](C)[C@@H](O[C@@H]2O[C@H](C)C[C@H](N(C)C)[C@H]2O)[C@](C)(O)C[C@@H](C)C(=O)[C@H](C)[C@@H](O)[C@]1(C)O	x	-0.9*
COC(=O)c1ccc(NC(=O)C(C)Sc2ncn(-c3ccccc3)n2)cc1 (stereo not given)	10	104
SMILES	S aureus helic	Sa growth 42C
C/C(=N\O)C(=O)NCCc1c[nH]c2ccccc12	13	95
N#Cc1ccccc1OC(=O)CCN1C(=O)c2ccccc2C1=O	9	103
CN(C1CCCCC1)S(=O)(=O)c1ccc(C(=O)Nc2ccccc2)cc1	13	x
CCN(CC)/N=N/c1[nH]nc2nc(C)cc(C)c12	10	7.2*
COc1cc(/C=N/NC(=O)c2cc(-c3cccn3C)n[nH]2)cc(OC)c1OC	32	-0.2*
CCOC(=O)/C(C#N)=C1\C(=O)Nc2ccccc21	0	104
O=c1oc2cc(Cl)c(O)c(Cl)c2s1	30	60
COc1cccc(OCC2COS(=O)O2)c1 (stereo not given)	-4	84
CN(Cc1ccccc1)S(=O)(=O)c1ccc2c(c1)n(C)c(=O)c(=O)n2C	-3	87
C=CCNc1ncnc2c1c(-c1ccccc1)cn2-c1cccc(C(F)(F)F)c1	12	109
Cc1cc(NC(=O)c2ccc(N3C(=O)CCC3=O)cc2)nc2c1c(=O)oc1ccccc12	-11	0.1*
O/N=C/c1ccc(Cl)cc1	6	96
O=c1c2ccccc2nc(SCc2ccc(Cl)cc2)n1Cc1cccs1	1	91
Cc1ccc(C(=O)CC(=O)c2ccccc2O)cc1	2	0.8*
Cc1cc(NS(=O)(=O)c2ccc(N=Cc3ccccc3O)cc2)no1	2	33
Cc1cc(Nc2ccc(F)cc2)nc(-n2nc(C)cc2C)n1	x	2.5*
COC(=O)c1cscc1OC(=O)c1ccc(C(F)(F)F)cc1	x	21*
O=C(Nc1ccccc1)O/N=C/c1ccccc1	2	68
CCOc1ccc(-n2c(C)nc3cc(C(=O)NC4CC4)ccc32)cc1	x	62
O=c1cc(C(F)(F)F)[nH]c2ccc(Br)cc12	x	26
N#C/C(=C(/O)COc1ccccc1)c1nc2ccccc2s1	12	81
Cc1cc(C)n(-c2ccccc2)n1	11	108
CCOc1ccc(C(=O)OCC(=O)Nc2ccc(S(N)(=O)=O)cc2)cc1	0	115
COc1cc2nc(N(C)C)nc(N)c2cc1OC	44*	88
